From PubChem
The list is not random: actives were taken first. Their share in the collection is about 9.2%.
NPC1 promoter act – NPC1 promoter activation. 320,000 tested, 2.4% active. Huh7 NPC1 promoter luciferase reporter, 24 h. Potency, µM (series often up to 9.22 µM), inactives show top-dose activation, hits mostly activators. AID 485313; further: % of control where 0% means no effect; nearly all actives have a fitted effect of over 60% in size
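Huh7 cells stably carrying NPC1 promoter–luciferase, plated in Opti-MEM with 10% FBS for 2 h, were exposed to compound in DMSO for 24 h at 37 °C; luciferase reagent was added for 10 min and luminescence read.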
ELG1 DNA repair – blocks ELG1-dependent DNA repair in HEK293T cells; Potency, µM (series often up to 46.1 µM), without a hit: at the top dose activity change, negative = inhibition, usual class: inhibitors; HEK293T ELG1-luciferase reporter, luminescence, 16 h; DNA damage induced by 5-fluorouridine; 330,000 tested, 2.3% active; AID 504467; further: on the % scale 0 is the no-effect control and ±100 the full control effect; nearly all actives have a fitted effect of over 55% in size
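5-Fluorouridine DNA damage + compound/DMSO, 2,000 cells/well, 16 h, 37 °C/5% CO2. ONE-Glo, 30 min RT, luminescence. Readout = decrease in reporter signal.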
ELG1 genotox – genotoxicity induction in ELG1-luciferase HEK293T cells; HEK293T ELG1-luciferase reporter, luminescence, 16 h; Potency, µM (series often up to 46 µM), without a hit: at the top dose activity change, positive = activation, most hits filed as activators; 330,000 tested, 1.3% active; AID 504466; further: % of control where 0% means no effect; nearly all actives have a fitted effect of over 60% in size
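HEK293T cells expressing luciferase-tagged ELG1 were treated with compound or DMSO for 16 hr at 37°C. Luciferase activity was then read after 30 min with ONE-Glo at room temperature; rising signal flags genetic stress.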
SMN2 splice up – increases expression of the SMN2 splice variant. 210,000 tested, 2.8% active. HEK293 SMN2-luciferase splicing reporter, luminescence, 30-36 h. Potency, µM (series often up to 46.1 µM), inactives show at the highest dose activity change, positive = activation, most hits filed as activators; further: % of control where 0% means no effect; nearly all actives have a fitted effect of over 55% in size
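HEK293 cells carry an SMN2 […]–luciferase reporter in which exon 7 inclusion puts luciferase in frame. Cells were plated 10-12 h before compound addition, then incubated 30-36 h at 37C. ONE-Glo luminescence was read; sodium butyrate at 4.5 mM final served as control.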
Rab9 promoter act – activators of Rab9 promoter; 320,000 tested, 2.8% active; Potency, µM (highest dose often 9.22 µM), for inactives: at the highest dose activation, negative = inhibition, hits mostly activators; Huh7 Rab9 promoter-luciferase reporter, luminescence, 24 h; further: % of control where 0% means no effect; nearly all actives have a fitted effect of over 60% in size
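Using Huh7 cells stably transfected with Rab9 promoter–luciferase, compounds were incubated 24 h at 37 °C, 5% CO2; luciferase luminescence was read 10 min after reagent addition.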
FLuc counter – counter-screen for miR-21 project: firefly luciferase inhibitors or activators; P08659; purified FLuc, Km substrates, luminescence inhibition; AID 588342; Potency, µM (highest dose often 57.5 µM), inactives show at the highest dose activity change, negative = inhibition, hits mostly inhibitors; 360,000 tested, 6.9% active;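 further: plate controls were vehicle for no effect and reference inhibitor for full effect; nearly all actives have a fitted effect of over 55% in size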
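Purified P. pyralis luciferase, 10 nM final, with Km-level 10 uM D-luciferin and 10 uM ATP in 50 mM Tris acetate pH 7.5, 10 mM Mg acetate, 0.01% Tween-20, 0.05% BSA; 6-point qHTS titration about 60 µM downward; luminescence read.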
ELG1 FLuc counter – luciferase inhibition in cell-free luciferin readout for ELG1 hits; shares compounds with ELG1 DNA repair; cell-free firefly luciferase luminescence counter-screen, ViewLux; Potency, µM (top dose mostly 46.1 µM), for inactives: at the top dose activity change, negative = inhibition, most hits filed as inhibitors; 350 tested, 3% active; further: on the % scale 0 is the no-effect control and ±100 the full control effect
ELG1 Luc conf – inhibits ELG1-dependent DNA repair in HEK293T cells, confirmed | AID 624248 | 670 tested, 68% active | HEK293T ELG1-luciferase levels, luminescence; cells co-treated with 5-fluorouridine | shares compounds with ELG1 DNA repair | Potency, µM (top dose mostly 46.1 µM), for inactives: at the top dose activity change, negative = inhibition, hits mostly inhibitors; further: on the % scale 0 is the no-effect control and ±100 the full control effect; nearly all actives have a fitted effect of over 55% in size
ELG1 MMS Luc – inhibits ELG1-dependent repair under MMS stimulation in HEK293T cells; shares compounds with ELG1 DNA repair; AID 624249; HEK293T luciferase-tagged ELG1 level, MMS stimulated; Potency, µM (doses to about 46.1 µM), without a hit: top-dose activity change, negative = inhibition, actives largely listed as inhibitors; 670 tested, 53% active; further: on the % scale 0 is the no-effect control and ±100 the full control effect; nearly all actives have a fitted effect of over 60% in size
ELG1 5-FU – confirmation of ELG1 repair inhibitors: viability with 5FU; cell viability with 5-FU, ELG1-dependent repair; shares compounds with ELG1 DNA repair; AID 624250; Potency, µM (titrated, usually from 46.1 µM), for inactives: at the highest dose activity change, negative = viability loss, actives largely listed as cytotoxic; 670 tested, under 10 active;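 further: ELG1-luc HEK293T cells cotreated with 5-fluorouridine at 10 µM final; viability measured 16 h after compound addition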
ELG1 MMS cell – confirmation of ELG1 repair inhibitors: viability with MMS. shares compounds with ELG1 DNA repair. Cell viability with MMS, ELG1-dependent DNA repair. Potency, µM (top dose mostly 46.1 µM), for inactives: at the highest dose activity change, negative = viability loss, usual class: cytotoxic. 670 tested, 33% active. AID 624251;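 further: ELG1-luc HEK293T cells co-treated with 10 µM MMS; viability read 16 h after compound addition; on the % scale 0 is the no-effect control and ±100 the full control effect; nearly all actives have a fitted effect of over 60% in size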
Cell viab unstim – unstimulated viability counter-screen for ELG1 repair hits; 900 tested, 8% active; shares compounds with ELG1 DNA repair; Potency, µM (series often up to 45.9 µM), for the others: at the highest dose activity change, negative = loss of viability, actives largely listed as cytotoxic; AID 624252; cell viability counter-screen, unstimulated, luminescence;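 further: compound exposure lasted 16 hours before reading; on the % scale 0 is the no-effect control and ±100 the full control effect; nearly all actives have a fitted effect of over 55% in size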
FLuc enzyme – counter-screen for ELG1 repair inhibitors: firefly luciferase inhibition | shares compounds with ELG1 DNA repair | purified firefly luciferase, luminescence counter-screen | Potency, µM (highest dose often 57.5 µM), for the others: at the highest dose activity, negative = inhibition, most hits filed as inhibitors | 350 tested, 10% active; further: on the % scale 0 is the no-effect control and ±100 the full control effect
* marks the source's active call; other numbers are inactive results; [ ] = another dose, or the depositor's remark. The call rests on the fitted dose curve; in most records, active means well fitted curve in the direction sought with a large enough effect; inconclusive means small, poorly fitted or top-dose-only effect, or another doubt; inactive means no such curve, though single readings can be large; an effect the other way counts as inactive or inconclusive. Potency means the concentration at half of the fitted maximal effect.

Screening CCOC(=O)CN1C(=O)S/C(=C\c2ccc(-c3ccc(C(=O)O)c(Cl)c3)o2)C1=O returned NPC1 promoter act -3.8%, ELG1 DNA repair -8.1%, ELG1 genotox -1.7%, Rab9 promoter act 9.0% and FLuc counter -9.0%.
`COC(=O)c1ccc(-c2nc(CN3CCN(Cc4cccc(C)c4)CC3)c(C)o2)cc1` gave NPC1 promoter act 1.9%, ELG1 DNA repair 15.1%, ELG1 genotox -6.0%, Rab9 promoter act 15.2% and FLuc counter -18.9%.
`CN(C)c1ccc(NC(=O)CSc2nc(C3CC3)nc3ccccc23)cc1` gave NPC1 promoter act -7.1%, ELG1 DNA repair -10.2%, ELG1 genotox -15.4%, Rab9 promoter act 7.1% and FLuc counter -16.8%.
CC(=O)c1cn(CC(=O)Nc2ccc(C)c(C)c2)c2ccccc12 was read as NPC1 promoter act -12.5%, ELG1 DNA repair 2.06µM*, ELG1 genotox -4.6%, SMN2 splice up -38.3%, Rab9 promoter act -11.6%, FLuc counter 1.1%, ELG1 Luc conf -10.2%, ELG1 MMS Luc inconclusive, ELG1 5-FU -4.0%, ELG1 MMS cell inconclusive and Cell viab unstim -4.3%.
COc1cccc(CNC(=O)CN2C(=O)N(c3ccc(C)cc3C)S(=O)(=O)c3ccccc32)c1OC was read as FLuc counter -2.3%.
Screening O=C(NCc1ccncc1)C(=O)Nc1nccs1 returned NPC1 promoter act 2.8%, ELG1 DNA repair -6.9%, ELG1 genotox -1.0%, Rab9 promoter act -4.1% and FLuc counter 6.4%.
For CCc1ccccc1OCC(=O)Nc1cccc(S(=O)(=O)N2CCCC2)c1 the results were NPC1 promoter act 1.7%, ELG1 DNA repair -27.8%, ELG1 genotox -6.8%, Rab9 promoter act 1.6% and FLuc counter -13.2%.
`CC1CCc2nc(NC(=O)c3ccc(S(=O)(=O)N4CCCc5ccccc54)cc3)sc2C1` (centres undefined) gave NPC1 promoter act -20.7%, ELG1 DNA repair 2.91µM*, ELG1 genotox -2.6%, Rab9 promoter act -31.2%, FLuc counter 2.7%, ELG1 Luc conf inconclusive, ELG1 MMS Luc 2.5µM*, ELG1 5-FU 7.6%, ELG1 MMS cell 2.81µM* and Cell viab unstim inconclusive.
Screening COc1ccc(NC(=O)c2c(NC(=O)COc3ccccc3)sc3c2CCCCC3)cc1 returned SMN2 splice up -1.6% and FLuc counter -3.9%.
Screening Cc1ccc(Cn2cccc(NC(=O)NCc3ccccc3)c2=O)cc1 returned NPC1 promoter act -3.5%, ELG1 DNA repair -20.9%, ELG1 genotox -4.7%, SMN2 splice up -20.5%, Rab9 promoter act -4.4% and FLuc counter inconclusive.
For COc1ccc2cc3c(N)nn(C(=O)c4ccc(Cl)c([N+](=O)[O-])c4)c3nc2c1 the results were NPC1 promoter act 20.3%, ELG1 DNA repair 1.64µM*, ELG1 genotox -14.0%, SMN2 splice up -5.7%, Rab9 promoter act 0.2%, FLuc counter 0.8%, ELG1 Luc conf 3.53µM*, ELG1 MMS Luc 7.91µM*, ELG1 5-FU 5.4%, ELG1 MMS cell 6.7% and Cell viab unstim 6.9%.
COC1=C(N)C(=O)c2nc(-c3nc(C(=O)O)c(C)c(-c4ccc(OC)c(OC)c4O)c3N)ccc2C1=O was read as NPC1 promoter act -47.2%, ELG1 DNA repair 0.82µM*, ELG1 genotox -15.8%, SMN2 splice up -100.2%, Rab9 promoter act -37.5%, FLuc counter -15.1%, ELG1 FLuc counter 2.5µM*, ELG1 Luc conf 1.12µM*, ELG1 MMS Luc 0.0397µM*, ELG1 5-FU 2.23µM*, ELG1 MMS cell 0.0561µM*, Cell viab unstim 1.12µM* and FLuc enzyme -8.4%.
`CCCC(=O)N1CCc2cc(OC)c(OC)cc2C1COc1ccccc1OC` (centres undefined) gave NPC1 promoter act -2.5%, ELG1 DNA repair -8.1%, ELG1 genotox 0.3%, Rab9 promoter act -4.3%, FLuc counter -3.0%, ELG1 FLuc counter 10.2%, ELG1 Luc conf 8.89µM*, ELG1 MMS Luc inconclusive, ELG1 5-FU 3.9%, ELG1 MMS cell inconclusive, Cell viab unstim -5.3% and FLuc enzyme -5.2%.
For CC1=C(C(=O)OCc2ccc3c(c2)OCO3)C(c2ccccc2OCc2ccccc2)NC(=O)N1 (centres undefined) the results were NPC1 promoter act 7.5%, ELG1 DNA repair 16.4µM*, ELG1 genotox -30.6%, SMN2 splice up -23.9%, Rab9 promoter act 0.5%, FLuc counter -0.9%, ELG1 FLuc counter -7.5%, ELG1 Luc conf 22.3µM*, ELG1 MMS Luc inconclusive, ELG1 5-FU 1.5%, ELG1 MMS cell -12.2%, Cell viab unstim inconclusive and FLuc enzyme -7.5%.
For Cc1ccc(S(=O)(=O)N2CCCCC2c2cccnc2)c(C)c1C (centres undefined) the results were NPC1 promoter act -2.0%, ELG1 DNA repair 0.82µM*, ELG1 genotox -8.8%, Rab9 promoter act 8.7%, FLuc counter 1.0%, ELG1 FLuc counter 1.0%, ELG1 Luc conf 0.0141µM*, ELG1 MMS Luc 14.1µM*, ELG1 5-FU -0.7%, ELG1 MMS cell 19.9µM*, Cell viab unstim inconclusive and FLuc enzyme 2.8%.
